The source of these data is PubChem BioAssay AID488922 (Johns Hopkins Ion Channel Center, 2010).

The whole screen tested about 310,000 compounds, of which about 3,800 (1.2%) were called active.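 Rule for the calls: active = ratio B-score over 3 SD below the library mean, with starting fluorescence within 5 SD of its mean; inactive = the rest, inconclusive results apart.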 What follows is part of a selection rich in actives, with near analogues and random picks from the rest.

The test deals with Potassium channel subfamily K member 9 (Homo sapiens) (UniProt Q9NPC2). Briefly: blockers of human TASK-3 (KCNK9) channel – HEK293 cells, thallium flux, primary screen (AID 488922).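 For B-score: negative B-score means less thallium flux so channel inhibition.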 The following applies: HEK293 KCNK9, FluxOR thallium flux fluorescence, at 10 µM; stronger effect = lower value.
Potassium channel subfamily K member 9 (Homo sapiens), sequence (Q9NPC2 whole entry, looked up): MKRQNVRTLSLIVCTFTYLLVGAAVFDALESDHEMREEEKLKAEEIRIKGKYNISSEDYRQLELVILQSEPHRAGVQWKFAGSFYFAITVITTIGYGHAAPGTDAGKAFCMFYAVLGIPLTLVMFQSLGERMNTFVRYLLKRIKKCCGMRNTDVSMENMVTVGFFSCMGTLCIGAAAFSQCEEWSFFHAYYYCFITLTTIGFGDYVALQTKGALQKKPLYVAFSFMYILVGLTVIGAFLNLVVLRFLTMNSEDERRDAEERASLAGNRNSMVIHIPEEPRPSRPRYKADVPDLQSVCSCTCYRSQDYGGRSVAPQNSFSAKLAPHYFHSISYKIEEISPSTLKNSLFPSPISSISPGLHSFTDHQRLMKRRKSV
Consider `O=C(NCCCO)c1cc2c([nH]c3ccccc32)c(-c2ccc(F)cc2)n1`, for which the B-score entry is “inactive”.
The value for `COc1ccccc1-n1ccnc(SCC(=O)NC2CCCCC2)c1=O` was “inactive”; that for `O=C(COC(=O)c1ccccc1NC(=O)c1ccco1)Nc1ccc2c(c1)OC(F)(F)O2` was -8.01 (active); that for `COc1ccc2cc(CCl)c(Cl)nc2c1` was “inactive”.
To `COc1ccccc1Cn1c(CO)nc2ccccc21` belongs “inactive”.
To `COc1ccc(Nc2ncnc3sc(C)cc23)cc1` belongs “inactive”; to `O=C(NCCc1ccccc1)c1ccc2c(c1)N(Cc1ccccc1)CCS2`, -9.05 (active); to `Cc1ccc(-n2ncc3c(Nc4cccc(C(=O)O)c4)ncnc32)cc1`, “inactive”.
With `O=C(NCC(=O)N1CCCC(C(F)(F)F)C1)c1ccccc1F` (stereo not given), the B-score entry was “inactive”.
The value for `Cc1ccc2c(c1)N(CC(=O)N1CCC(O)CC1)C(=O)CO2` was “inactive”; that for `CCOC(=O)Cc1cc(=O)[nH]c(=O)[nH]1` was -8.45 (active).
Regarding `O=C(NCCN1CCOCC1)c1ccc2c(c1)N(Cc1ccc(Cl)cc1)CCS2`, the B-score entry was “inactive”.
For `O=C(Oc1ccc(Br)cc1C(=S)N1CCOCC1)c1cccc([N+](=O)[O-])c1`, the B-score was -16.4 (active).
For `NC(=O)CC(NC(=O)Cc1ccc(Br)cc1)c1ccc(NC2CC3CCC2C3)c([N+](=O)[O-])c1` (stereo not given), the B-score entry is “inactive”.
To `CC(C)CN(C(=O)COC(=O)c1ccc2ccccc2c1)c1c(N)n(Cc2ccccc2)c(=O)[nH]c1=O` belongs “inactive”; to `COc1ccc(-n2c(=O)[nH]c3cc(C(=O)NCCc4ccc(OC)c(OC)c4)ccc3c2=O)c(OC)c1`, “inactive”.
`CN(C)c1ccc(/C=N\S(=O)(=O)c2ccccc2)cc1`: the B-score result is “inactive”.
To `CC(=O)N1CCN(c2ccccc2NC(=S)NC(=O)c2cc3ccccc3o2)CC1` belongs “inactive”; to `CC(Sc1nnnn1C)C(=O)NC(=O)NC1CCCCC1` (stereo not given), “inactive”.
To `COc1ccc(C2NC(=O)N(C)C(C)=C2[N+](=O)[O-])cc1` (stereo not given) belongs “inactive”; to `O=C(O)c1ccccc1C(=O)Nc1ccccc1[N+](=O)[O-]`, “inactive”; to `COc1cc(C(=O)OC2CCOC2=O)c([N+](=O)[O-])cc1OC` (stereo not given), “inactive”.
The value for `CCCCn1c(N)c(N(CCOC)C(=O)c2cccc(S(=O)(=O)N(C)c3ccccc3)c2)c(=O)[nH]c1=O` was “inactive”; that for `CC(NCC(=O)Nc1cc(Cl)cc(Cl)c1)c1ccccc1` (stereo not given) was “inactive”.
In the case of `CC(=O)N1Cc2ccccc2CC1C(=O)O` (stereo not given), the B-score result was “inactive”.
With `C=CCOc1ccc(C(=O)Nc2ccccc2C(=O)N2CCCC2)cc1`, the B-score entry was “inactive”.
To `Cc1ccc(C2=NN(C)c3nc4ccccc4n3C2)cc1` belongs -8.17 (active); to `O=C(C1CCN(C2CCN(Cc3ccc4cc(F)ccc4n3)CC2)CC1)N1CCCC1`, “inactive”.
The value for `CCCC1NC(=S)NC(C)=C1C(C)=O` (stereo not given) was “inactive”.
The value for `CN(CCC(=O)Nc1cc(S(=O)(=O)N(C)C)ccc1Cl)CC(=O)Nc1ccc(F)cc1` was -12.2 (active); that for `CCC1CCC/C1=N\NC(=O)c1ccc(Cl)cc1` (stereo not given) was “inactive”.
As for `C/C(=N\N(C)C)c1ccc(OCCOc2ccc([N+](=O)[O-])cc2)cc1`, the B-score entry is “inactive”.
With `O=C(CN(c1ccccc1)S(=O)(=O)c1ccc(Cl)cc1)Nc1ccccc1C(=O)N1CCCC1`, the B-score result is “inactive”.
To `C[C@H](NC(=O)c1nc[nH]c1C(=O)NCC(=O)OC(C)(C)C)C(=O)OCc1ccccc1` belongs “inactive”; to `CC[n+]1cc(C)ccc1/C=C/c1ccc(N(C)C)cc1`, -6.65 (active).
To `CC(C)c1c(C(=O)N/N=C/c2ccccc2C(=O)O)nnn1-c1nonc1N` belongs “inactive”; to `c1n[nH]c(NCc2ccc3c(c2)OCO3)n1`, “inactive”; to `Nc1c(-c2ccccc2)nnn1Cc1ccccc1`, “inactive”.
To `O=C(COC(=O)c1cccc(Br)c1)Nc1cccc2c1C(=O)c1ccccc1C2=O` belongs “inactive”; to `COc1ccc(C2CC(c3cccs3)=NN2c2ccccc2)cc1` (stereo not given), -11.3 (active).
As to `CCn1c(COc2cccc(OC)c2)nnc1SCC(=O)N1CCOCC1`, the B-score result was “inactive”.
For `Cc1cc(C)c(SCCc2ccncc2)c(C)c1`, the B-score entry was “inactive”.
As to `CCc1ccccc1NC(=O)CCOc1ccccc1`, the B-score entry was “inactive”.
The value for `CCC1(C)Cc2c(sc3nc(SC)nc(N)c23)CO1` (stereo not given) was “inactive”; that for `O=C(NCc1ccncc1)c1ccc(NS(=O)(=O)c2cccc([N+](=O)[O-])c2)cc1` was “inactive”.
In the case of `CN(C)S(=O)(=O)c1cccc(NC(=O)Cc2ccsc2)c1`, the B-score entry is “inactive”.
Turning to `CC1=NN(c2cccc(Cl)c2)C(=O)C12CC(C)=C(C)CS2` (stereo not given), the B-score is -11.1 (active).
The value for `COc1ccc(CN2CCC(c3nc4ccc(Cl)cc4[nH]3)CC2)cc1` was “inactive”.
With `O=C(CSc1ncn[nH]1)Nc1nc(-c2cccc([N+](=O)[O-])c2)cs1`, the B-score result is “inactive”.
`CC1Cc2ccccc2N1S(=O)(=O)c1ccc(Cl)nc1` (stereo not given): the B-score result is “inactive”.
The value for `CC1Cc2ccccc2N1S(=O)(=O)c1c(N)n(C)c(=O)n(C)c1=O` (stereo not given) was “inactive”; that for `O=C(O)CSc1c2c(nc3cc(C(=O)Nc4cccc(C(F)(F)F)c4)ccc13)CCCC2` was “inactive”.
To `O=C(NCc1ccco1)c1ccc(NS(=O)(=O)c2cccc([N+](=O)[O-])c2)cc1` belongs -8.56 (active); to `COc1ccc(-c2[nH]ncc2/C=N/NC(=O)c2cc(Br)ccc2O)c(OC)c1`, “inactive”.
For `CCSC1=NCCN1C(=O)c1ccc(S(=O)(=O)N(CC)CC)cc1`, the B-score result is “inactive”.
The value for `CCC1(C)Cc2c(sc3nc(SC)[nH]c(=O)c23)CO1` (stereo not given) was “inactive”; that for `COc1ccc(-c2nc(CCNC(=O)c3ccc(Br)o3)cs2)cc1` was -10.5 (active); that for `OC(c1ccc(Cl)cc1)C(CN1CCOCC1)c1ccccc1` (stereo not given) was “inactive”.
To `Cn1c(=O)n(C)c2cc(C(=O)Nc3ccc(Br)cc3)ccc21` belongs “inactive”; to `COc1ccccc1CC(=O)NCCc1c[nH]c2ccccc12`, “inactive”.
`CCn1c(=O)n(CC)c2cc(N3CCCC3)c(NC(=O)c3ccccc3Br)cc21`: the B-score entry is “inactive”.
In the case of `CCOCN(C(=O)Cn1c(C(C)O)nc2ccccc21)c1c(C)cccc1CC` (stereo not given), the B-score result is “inactive”.
The value for `CCOC(=O)C1=C(c2ccccc2)O/C(=C(/C(=O)OC)C(F)(F)F)S1` was “inactive”; that for `Cc1cc([N+](=O)[O-])ccc1NC1CCCC1` was “inactive”.
On to `O=C(Nc1cc(Cl)cc(Cl)c1)C(NCCCO)c1ccccc1` (stereo not given), for which the B-score was -8.3 (active).
Turning to `Cc1ccc(CNC(=O)C2(C(F)(F)F)C/C(=C\Cc3ccccc3)CCCO2)o1` (stereo not given), the B-score result is “inactive”.
On to `C=C(C)CSc1nc(N)c2c3c(sc2n1)CCC3`, for which the B-score entry is “inactive”.
To `Fc1cccc(Cl)c1CSc1ccc(-c2ccco2)nn1` belongs -14.1 (active).
Regarding `O=C(CSc1nnc(-c2cccnc2)n1Cc1ccco1)c1ccc(Cl)c(Cl)c1`, the B-score entry is “inactive”.
For the compound `COC(=O)CSc1nc2ccccc2c(=O)n1Cc1ccccc1`, the B-score entry is “inactive”.
The value for `COc1ccc(C(=O)NN2C(=O)C3C(c4ccccc4)C=CC(c4ccccc4)C3C2=O)cc1` (stereo not given) was -8.93 (active).
With `COc1ccc(OC)c(C(=O)c2coc3ccc(OC)cc23)c1`, the B-score was -15 (active).
The value for `O=S(=O)(NCC1CCCO1)c1cnc(Cl)c(Cl)c1` (stereo not given) was “inactive”; that for `CCOC(=O)C1=C(C)N=C2c3ccccc3C(=O)C2C1c1ccc(Br)cc1` (stereo not given) was “inactive”; that for `COc1ccc(/C=N/OCc2ccccc2C#N)c(OC)c1` was “inactive”.
As to `CCOc1ccc(/C=N/NC(=O)C(C)Sc2ccccn2)cc1OCC` (stereo not given), the B-score entry was “inactive”.
Turning to `Cc1ccc(C)c(Cn2cnc3c(oc4ccccc43)c2=O)c1`, the B-score entry is “inactive”.
To `O=C1CCN(Cc2ccc([N+](=O)[O-])cc2)CCN1[C@H](CO)Cc1ccccc1` belongs “inactive”; to `COc1ccc2[nH]c(C)c(CCN(Cc3cccs3)C(=S)Nc3ccccc3OC)c2c1`, “inactive”; to `CCN(CC)CCNC(=O)c1ccc(NC(=O)c2c(F)cccc2Cl)cc1`, “inactive”.
As to `COc1ccc(NC(=O)c2sc3nc(C)nc(N4CCN(c5ccccn5)CC4)c3c2C)c(OC)c1`, the B-score entry is “inactive”.
To `Cc1cc(Cl)ccc1OCc1nc(-c2ccncc2)no1` belongs “inactive”.
Consider `COc1ccc2[nH]c(=O)c(C3c4cc(OC)c(OC)cc4CCN3C(=O)c3ccco3)cc2c1` (stereo not given), for which the B-score result is “inactive”.
For `CC(CC(=O)Nc1cc(C(F)(F)F)ccc1Cl)c1ccccc1` (stereo not given), the B-score entry was “inactive”.
The value for `CN(C)c1ccc(C(CNC(=O)c2ccc(F)cc2)c2c[nH]c3ccccc23)cc1` (stereo not given) was -13 (active); that for `NC(=O)C1=C[C@@H](c2csc3ccccc23)C[C@@H](OCc2ccc(CO)cc2)O1` was “inactive”; that for `Cc1nc2nc(SCC(=O)Nc3cccc(F)c3)[nH]c2cc1Br` was “inactive”.
The value for `Cc1ccc2nc(COc3ccc(N(C)S(=O)(=O)c4ccccc4)cc3)cc(=O)n2c1` was “inactive”; that for `Cc1cs/c(=N\N=C\c2ccc(O)cc2)n1Cc1ccco1` was -6.66 (active); that for `Oc1ccccc1CN1CCN(C(c2ccccc2)c2ccccc2)CC1` was “inactive”.
To `CCC(C)n1c(-c2cc(OC)c(OC)c(OC)c2)nc2nc3ccccc3nc21` (stereo not given) belongs -15.1 (active).
Turning to `Cc1c(NS(=O)(=O)c2ccc(NC3CCCC3)c([N+](=O)[O-])c2)c(=O)n(-c2ccccc2)n1C`, the B-score entry is “inactive”.
`CC(CC(=O)O)CC(=O)NNC(=O)c1cccc(Br)c1` (stereo not given): the B-score entry is “inactive”.
To `O=C(c1cccc([N+](=O)[O-])c1)N1CCN(Cc2ccccc2)CC1` belongs “inactive”; to `Cc1cccc(C(=O)NCc2nnc(SC(C)C(=O)Nc3nnc(C)s3)n2C)c1` (stereo not given), “inactive”.
The value for `COc1ccc(CNS(=O)(=O)c2ccc(NC(=O)N3CCCCC3)cc2)cc1` was “inactive”.
Regarding `CNc1ccc([N+](=O)[O-])cc1C(=O)O`, the B-score entry was “inactive”.
To `COC(=O)C1=C(Nc2ccc(C)cc2)C=C(C)C(C(=O)OC)C1c1ccc(F)cc1` (stereo not given) belongs -10.4 (active); to `CCCn1nc(Oc2nc(NC(C)C)nc(N(C)C)n2)ccc1=O`, “inactive”.
The value for `CSc1cccc(NC(=S)N(Cc2ccccc2)Cc2ccccn2)c1` was “inactive”.
